Data from PubChem BioAssay (NCATS).
Inconclusive results are not listed. A call without a number means that no potency is given here. Active and inactive are the calls of the source. Unless noted, the call rests on the fitted dose curve; in most records, active means well fitted curve in the direction sought with a large enough effect; inconclusive means small, poorly fitted or top-dose-only effect, or another doubt; inactive means no such curve, though single readings can be large; an effect the other way counts as inactive or inconclusive. Where a SMILES comes first, the peptide text is derived from it. The star is where a group is joined. AMC = Cc1cc(=O)oc2cc(N*)ccc12; Cbz = O=C(OCc1ccccc1)*

Key:
[1] = target: Calcium and integrin-binding protein 1 (Homo sapiens) (UniProt Q99828); test: Primary qHTS for Identification of Calcium Integrin Binding Protein 1 (CIB1) Competitor (AID 1508620);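 further: GST tagged CIB1 binding a fluorescein labelled alphaIIb integrin peptide tracer; top concentration of the series differs between compounds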
Summary of the method: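 Fluorescence polarization competition: GST-tagged CIB1 (1 uM final) preincubated with compound 15 min at room temperature, then FITC-labelled alphaIIb peptide (100 nM final) added. After 15 min at room temperature, polarization read at Ex 480/Em 540.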

[2] = Primary qHTS for inhibitors of nuclear receptor binding SET domain protein 2 (NSD2) in an isogenic RCH-ACV NSD2 p.E1099K mutant (9B) (AID 1645876); further: nearly all actives have a fitted effect of over 70% in size; further: potency means the concentration at half of the fitted maximal effect
[3] = Primary qHTS for inhibitors of nuclear receptor binding SET domain protein 2 (NSD2) in an RCH-ACV wild type WT cells (2C) (AID 1645877); further: nearly all actives have a fitted effect of over 70% in size; further: potency means the concentration at half of the fitted maximal effect
[4] = target: Catechol O-methyltransferase (Homo sapiens) (UniProt P21964); test: Confirmatory Screen for Target Class Profiling of Small Molecule Inhibitors of Methyltransferases (AID 1745852; calls by dose curve; further: potency means the concentration at half of the fitted maximal effect); conditions: MTase-Glo luminescence, SAH detection, recombinant enzyme; measured here: COMT max response; stronger effect = lower value
[5] = target: Guanidinoacetate N-methyltransferase (Homo sapiens) (UniProt Q14353); test: as above; conditions: MTase-Glo luminescence, SAH detection, recombinant enzyme; activity change, negative = inhibition: at 57.3 µM (top of the series) unless noted
[6] = target: Nicotinamide N-methyltransferase (Homo sapiens) (UniProt P40261); test: as above; conditions: MTase-Glo luminescence, SAH detection, recombinant enzyme; measured here: NNMT max response; stronger effect = lower value
[7] = target: Phenylethanolamine N-methyltransferase (Homo sapiens) (UniProt P11086); test: as above; conditions: MTase-Glo luminescence, SAH detection, recombinant enzyme; measured here: PNMT max response; stronger effect = lower value
[8] = target: Cytochrome P450 2C9 (Homo sapiens) (UniProt P11712); test: Cytochrome P450 family 2 subfamily C member 9 (CYP2C9) small molecule antagonists: luciferase biochemical (cell-free) qHTS assay (AID 1645842; active means well fitted curve in the direction sought with a large enough effect in the repeat runs; an effect the other way counts as inactive or inconclusive; further: nearly all actives have a fitted effect of over 55% in size; further: potency means the concentration at half of the fitted maximal effect)
Summary of the method: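 P450-Glo CYP2C9 system: proluciferin substrate with enzyme in mix containing 0.4% BSA, 10 min at room temperature, then NADPH regeneration solution added and incubated 1 h at 37C. Detection reagent stopped reaction; luminescence read after 20 min as RLU.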

[9] = target: Cytochrome P450 2D6 (Homo sapiens) (UniProt P10635); test: Cytochrome P450 family 2 subfamily D member 6 (CYP2D6) small molecule antagonists: luciferase biochemical (cell-free) qHTS assay (AID 1645840; active means well fitted curve in the direction sought with a large enough effect in the repeat runs; an effect the other way counts as inactive or inconclusive; further: nearly all actives have a fitted effect of over 55% in size; further: potency means the concentration at half of the fitted maximal effect)
Summary of the method: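 P450-Glo CYP2D6 system: proluciferin substrate converted by enzyme to luciferin, read by luminescence proportional to activity. Enzyme-substrate mix with compound 10 min at room temperature, then NADPH regeneration 1 h before detection reagent.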

[10] = target: Rap guanine nucleotide exchange factor 3 (Homo sapiens) (UniProt O95398); test: Confirmatory qHTS for antagonist of cAMP-regulated guanine nucleotide exchange factor 3 (EPAC1) (AID 1645880); conditions: EPAC1 Rap1B-BODIPY-GDP exchange, fluorescence; further: potency means the concentration at half of the fitted maximal effect; nearly all actives have a fitted effect of over 55% in size
Summary of the method: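 Released BODIPY-GDP fluoresces less than Rap1-bound BODIPY-GDP; the signal is followed at 480/540 nm at 5-min intervals over 30 min, after 5 min at room temperature. Reactions contain 100 nM EPAC1, 250 nM RAP1B-BODIPY-GDP and 50 uM GDP; results are normalized to ATA and DMSO.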

[11] = target: Rap guanine nucleotide exchange factor 3 (Homo sapiens) (UniProt O95398); test: Confirmatory qHTS for agonist of cAMP-regulated guanine nucleotide exchange factor 3 (EPAC1) (AID 1645881);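 further: EPAC1 catalysed release of BODIPY-GDP from Rap1B seen as fluorescence loss; nearly all actives have a fitted effect of over 75% in size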
[12] = target: Rap guanine nucleotide exchange factor 4 (Homo sapiens) (UniProt Q8WZA2); test: Confirmatory qHTS for agonist of cAMP-regulated guanine nucleotide exchange factor 4 (EPAC2) (AID 1645884);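 further: nucleotide exchange releases bodipy-GDP from Rap1 and this lowers its fluorescence; nearly all actives have a fitted effect of over 65% in size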
[13] = target: Rap guanine nucleotide exchange factor 4 (Homo sapiens) (UniProt Q8WZA2); test: Confirmatory qHTS for antagonist of cAMP-regulated guanine nucleotide exchange factor 4 (EPAC2) (AID 1645885); conditions: outcome: dose series up to 114 µM; further: nearly all actives have a fitted effect of over 25% in size
[14] = target: Rap guanine nucleotide exchange factor 3 (Homo sapiens) (UniProt O95398); test: Counterscreen qHTS for antagonist of cAMP-regulated guanine nucleotide exchange factor 3 (EPAC1) (AID 1645888)
Summary of the method: (§1)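 Rap1B–BODIPY-GDP (250 nM) with 50 uM GDP; compounds pin-transferred to 9.74 nM–152 uM final (activator) or from 7.32 nM upwards (inhibitor). Fluorescence Ex/Em 480/540 nm read at 5 and 30 min, then after adding cAMP or buffer, at room temperature.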

[15] = target: Rap guanine nucleotide exchange factor 3 (Homo sapiens) (UniProt O95398); test: Counterscreen qHTS for agonist of cAMP-regulated guanine nucleotide exchange factor 3 (EPAC1) (AID 1645889); further: nearly all actives have a fitted effect of over 40% in size
Summary of the method: as §1

Sequence of Catechol O-methyltransferase (Homo sapiens) (P21964 whole entry, looked up): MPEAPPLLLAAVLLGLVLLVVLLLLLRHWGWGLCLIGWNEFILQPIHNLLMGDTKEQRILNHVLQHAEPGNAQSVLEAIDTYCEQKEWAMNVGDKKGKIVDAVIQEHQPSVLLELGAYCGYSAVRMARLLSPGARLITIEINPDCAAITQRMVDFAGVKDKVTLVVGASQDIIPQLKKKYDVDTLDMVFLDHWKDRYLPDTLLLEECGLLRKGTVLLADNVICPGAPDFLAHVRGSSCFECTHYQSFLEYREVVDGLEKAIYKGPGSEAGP
Sequence of Nicotinamide N-methyltransferase (Homo sapiens) (P40261 whole entry, looked up): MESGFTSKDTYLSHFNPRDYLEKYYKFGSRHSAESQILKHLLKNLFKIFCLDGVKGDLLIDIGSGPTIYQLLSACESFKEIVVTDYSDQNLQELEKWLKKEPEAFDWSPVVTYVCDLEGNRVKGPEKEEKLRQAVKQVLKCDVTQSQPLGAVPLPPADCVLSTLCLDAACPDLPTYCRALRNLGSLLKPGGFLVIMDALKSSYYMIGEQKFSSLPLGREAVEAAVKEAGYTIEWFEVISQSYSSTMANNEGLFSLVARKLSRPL
Sequence of Cytochrome P450 2C9 (Homo sapiens) (P11712 whole entry, looked up): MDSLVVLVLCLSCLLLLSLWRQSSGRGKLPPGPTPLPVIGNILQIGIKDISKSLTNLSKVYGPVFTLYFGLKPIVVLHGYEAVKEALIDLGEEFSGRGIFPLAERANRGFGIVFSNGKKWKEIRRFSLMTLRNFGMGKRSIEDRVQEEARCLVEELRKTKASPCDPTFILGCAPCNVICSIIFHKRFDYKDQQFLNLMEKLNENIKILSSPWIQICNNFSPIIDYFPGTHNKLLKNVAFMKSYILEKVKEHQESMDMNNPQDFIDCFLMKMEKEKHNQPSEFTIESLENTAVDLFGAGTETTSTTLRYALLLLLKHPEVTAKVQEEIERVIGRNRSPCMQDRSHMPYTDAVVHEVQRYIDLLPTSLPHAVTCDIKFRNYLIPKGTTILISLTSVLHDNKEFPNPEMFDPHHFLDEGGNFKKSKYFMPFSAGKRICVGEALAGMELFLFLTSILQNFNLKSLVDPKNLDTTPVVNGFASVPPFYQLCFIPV
Sequence of Phenylethanolamine N-methyltransferase (Homo sapiens) (P11086 whole entry, looked up): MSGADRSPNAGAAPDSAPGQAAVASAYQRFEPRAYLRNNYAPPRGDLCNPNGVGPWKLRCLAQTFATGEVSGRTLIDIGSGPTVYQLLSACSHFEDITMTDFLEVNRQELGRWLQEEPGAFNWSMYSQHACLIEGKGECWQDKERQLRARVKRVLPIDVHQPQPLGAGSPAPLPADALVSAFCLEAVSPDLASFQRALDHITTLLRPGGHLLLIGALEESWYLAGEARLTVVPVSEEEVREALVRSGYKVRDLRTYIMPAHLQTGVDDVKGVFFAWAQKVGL
Sequence of Rap guanine nucleotide exchange factor 3 (Homo sapiens) (O95398 whole entry, looked up): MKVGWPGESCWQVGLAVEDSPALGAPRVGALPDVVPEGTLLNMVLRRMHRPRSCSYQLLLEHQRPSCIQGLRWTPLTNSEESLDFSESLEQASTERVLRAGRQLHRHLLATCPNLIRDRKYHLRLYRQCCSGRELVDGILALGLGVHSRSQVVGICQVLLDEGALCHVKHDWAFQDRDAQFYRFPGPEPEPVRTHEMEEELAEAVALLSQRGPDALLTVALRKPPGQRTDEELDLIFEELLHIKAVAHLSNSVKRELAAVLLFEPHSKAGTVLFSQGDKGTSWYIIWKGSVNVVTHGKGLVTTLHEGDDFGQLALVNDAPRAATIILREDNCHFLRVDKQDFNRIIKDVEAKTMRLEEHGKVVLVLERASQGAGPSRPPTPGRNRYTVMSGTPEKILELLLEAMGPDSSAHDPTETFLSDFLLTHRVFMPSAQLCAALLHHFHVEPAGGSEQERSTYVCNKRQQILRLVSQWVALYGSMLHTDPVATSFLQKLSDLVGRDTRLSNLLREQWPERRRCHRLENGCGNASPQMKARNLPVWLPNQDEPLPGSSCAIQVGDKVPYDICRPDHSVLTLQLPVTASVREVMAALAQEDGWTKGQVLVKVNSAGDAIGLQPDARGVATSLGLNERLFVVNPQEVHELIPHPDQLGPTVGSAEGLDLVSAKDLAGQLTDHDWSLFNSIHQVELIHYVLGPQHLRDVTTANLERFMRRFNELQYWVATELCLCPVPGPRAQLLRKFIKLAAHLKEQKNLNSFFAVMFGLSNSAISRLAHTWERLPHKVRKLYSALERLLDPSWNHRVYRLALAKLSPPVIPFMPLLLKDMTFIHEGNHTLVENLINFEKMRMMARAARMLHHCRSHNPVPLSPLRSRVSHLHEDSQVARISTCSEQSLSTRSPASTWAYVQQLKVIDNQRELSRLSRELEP
Sequence of Cytochrome P450 2D6 (Homo sapiens) (P10635 whole entry, looked up): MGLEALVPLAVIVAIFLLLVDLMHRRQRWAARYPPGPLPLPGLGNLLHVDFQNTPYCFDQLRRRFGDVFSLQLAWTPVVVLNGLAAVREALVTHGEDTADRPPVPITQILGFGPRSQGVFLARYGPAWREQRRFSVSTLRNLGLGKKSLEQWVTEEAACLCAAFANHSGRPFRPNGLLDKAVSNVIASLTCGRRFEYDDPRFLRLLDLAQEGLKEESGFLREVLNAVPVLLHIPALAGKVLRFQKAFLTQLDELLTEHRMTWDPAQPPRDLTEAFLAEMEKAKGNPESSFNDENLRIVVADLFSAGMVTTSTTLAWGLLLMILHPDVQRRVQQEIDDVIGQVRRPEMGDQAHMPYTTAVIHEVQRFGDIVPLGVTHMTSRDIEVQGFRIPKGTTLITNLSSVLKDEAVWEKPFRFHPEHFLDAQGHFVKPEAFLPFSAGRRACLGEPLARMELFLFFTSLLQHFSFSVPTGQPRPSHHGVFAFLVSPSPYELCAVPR
Sequence of Calcium and integrin-binding protein 1 (Homo sapiens) (Q99828 whole entry, looked up): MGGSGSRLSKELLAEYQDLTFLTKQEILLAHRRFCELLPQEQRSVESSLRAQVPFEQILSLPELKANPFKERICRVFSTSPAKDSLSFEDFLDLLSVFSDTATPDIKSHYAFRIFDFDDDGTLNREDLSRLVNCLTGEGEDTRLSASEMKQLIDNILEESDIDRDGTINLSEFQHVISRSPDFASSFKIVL
Sequence of Rap guanine nucleotide exchange factor 4 (Homo sapiens) (Q8WZA2 whole entry, looked up): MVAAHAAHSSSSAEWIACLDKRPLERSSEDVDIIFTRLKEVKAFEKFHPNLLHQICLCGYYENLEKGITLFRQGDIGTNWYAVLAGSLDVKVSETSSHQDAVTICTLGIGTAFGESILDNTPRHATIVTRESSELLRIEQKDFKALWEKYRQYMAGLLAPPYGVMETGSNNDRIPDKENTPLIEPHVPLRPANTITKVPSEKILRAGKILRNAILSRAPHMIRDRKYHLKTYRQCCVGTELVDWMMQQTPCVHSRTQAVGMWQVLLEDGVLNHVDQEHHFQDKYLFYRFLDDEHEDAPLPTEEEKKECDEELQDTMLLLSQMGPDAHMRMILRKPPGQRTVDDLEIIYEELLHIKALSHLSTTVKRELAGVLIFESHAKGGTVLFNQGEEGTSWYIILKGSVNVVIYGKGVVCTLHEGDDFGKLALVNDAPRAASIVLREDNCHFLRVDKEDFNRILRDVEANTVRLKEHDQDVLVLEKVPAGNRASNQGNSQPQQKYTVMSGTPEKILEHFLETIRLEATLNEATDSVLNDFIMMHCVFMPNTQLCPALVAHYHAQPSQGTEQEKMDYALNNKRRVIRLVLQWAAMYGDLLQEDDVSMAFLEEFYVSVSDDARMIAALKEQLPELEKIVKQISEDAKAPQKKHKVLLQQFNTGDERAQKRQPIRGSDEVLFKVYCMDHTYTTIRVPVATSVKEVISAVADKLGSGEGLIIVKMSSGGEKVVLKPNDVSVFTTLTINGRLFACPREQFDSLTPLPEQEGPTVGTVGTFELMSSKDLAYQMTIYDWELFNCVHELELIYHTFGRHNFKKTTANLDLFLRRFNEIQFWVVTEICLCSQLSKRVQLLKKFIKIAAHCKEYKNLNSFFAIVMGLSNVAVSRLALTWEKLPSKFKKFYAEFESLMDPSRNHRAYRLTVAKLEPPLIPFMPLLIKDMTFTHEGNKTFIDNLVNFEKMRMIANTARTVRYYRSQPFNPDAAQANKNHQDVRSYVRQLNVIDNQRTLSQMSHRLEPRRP

For COc1c(O)cc2c(c1O)C(=O)O[C@H](C)[C@H]2O, the Potency [1] was “inactive”, the Potency [2] was “inactive” and the Potency [3] was “inactive”. For the same compound, the activity [4] was -42.1%, the activity change, negative = inhibition [5] was 0.552% and the activity [6] was 0.175%. For the same compound, the activity [7] was 0.108%.

With COc1cc(/C=C/C(=O)OCC2OC(OC3(CO)OC(CO)C(O)C3O)C(O)C(O)C2O)ccc1O (configuration not stated) the Potency [1] was “inactive”, the Potency [2] was “inactive” and the Potency [3] was “inactive”. For the same compound, the activity [4] was -68.2%, the activity change, negative = inhibition [5] was -1.33% [at 29.8 µM] and the activity [6] was -1.16%. The activity [7] was 3.04%.

In the case of COc1c2cc(c(O[C@@H]3O[C@H](CO)[C@@H](O)[C@H](O)[C@H]3O)c1OC)CCCCC(O)CCc1ccc(O)c-2c1 (some centres not stated), the Potency [1] was “inactive”, the Potency [2] was “inactive” and the Potency [3] was “inactive”. The activity [4] was -87.3%, the activity change, negative = inhibition [5] was -7.96% [at 29.8 µM] and the activity [6] was -5.32%. It also gave an activity [7] of -8.72%.

For CSCC1OC(n2cnc3c(=O)[nH]cnc32)C(O)C1O (configuration not stated), the Potency [1] was “inactive”, the Potency [2] was “inactive” and the Potency [3] was “inactive”.

With COc1cc2c(cc1OC)N1C(=O)C[C@@]34C=CC[N@+]5([O-])CC[C@H]2[C@H](CC3)[C@@]145 the Potency [1] was “inactive”, the Potency [2] was “inactive” and the Potency [3] was “inactive”.

In the case of Nc1nc2c(nc(Sc3ccc(Cl)cc3)n2[C@@H]2O[C@@H]3COP(=O)(O)O[C@H]3[C@H]2O)c(=O)[nH]1, the Potency [1] was “inactive”, the Potency [2] was “inactive” and the Potency [3] was “inactive”.

With NC(=O)NCCCC(NC(=O)Cc1ccccc1)C(=O)O (configuration not stated) the Potency [1] was “inactive”, the Potency [2] was “inactive” and the Potency [3] was “inactive”.

With CC1(C)CC[C@]2(C(=O)O)CC[C@]3(C)C(=CCC4[C@@]5(C)C[C@H](O)[C@H](O[C@@H]6O[C@H](CO)[C@@H](O)[C@H](O)[C@H]6O)[C@@](C)(CO)C5[C@H](O)C[C@]43C)[C@@H]2C1 (some centres not stated) the Potency [1] was “inactive” and the Potency [3] was “inactive”.

For C=C[C@H]1[C@H](O[C@@H]2O[C@H](CO)[C@@H](O)[C@H](OC(=O)/C=C/c3ccc(O)c(OC)c3)[C@H]2O)OC=C2C(=O)OCC[C@]21O, the Potency [1] was “inactive”, the Potency [2] was “inactive” and the Potency [3] was “inactive”. The activity [4] was -63.6%, the activity change, negative = inhibition [5] was -8.69% [at 29.8 µM] and the activity [6] was -4.35%. It also gave an activity [7] of -4.62%.

For C=C1C(=O)O[C@@H]2CC(C)=C([C@@H](C)CCCOC(C)=O)[C@@H](O)[C@H]12, the Potency [1] was “inactive”, the Potency [2] was “inactive” and the Potency [3] was “inactive”. The activity [4] was -78.5%, the activity change, negative = inhibition [5] was 1.58% and the activity [6] was -0.922%. For the same compound, the activity [7] was -2.38%.

In the case of OC[C@H]1O[C@@H](Oc2cc(O)cc(-c3cc4ccc(O[C@@H]5O[C@H](CO)[C@@H](O)[C@H](O)[C@H]5O)cc4o3)c2)[C@H](O)[C@@H](O)[C@@H]1O, the Potency [1] was “inactive” and the Potency [3] was “inactive”.

With Fc1ccccc1-c1nc2ccn(Cc3ccc(-c4ccc(C(F)(F)F)cc4C(F)(F)F)nn3)cc-2n1 the Potency [8] was 23.9 µM (active), the Potency [2] was “inactive” and the Potency [3] was “inactive”.

For CC1CCCCCCCc2cc(O)cc(O)c2C(=O)O1 (configuration not stated), the Potency [1] was “inactive”, the activity [4] was -69.9% and the Potency [5] was 30.4 µM (active). It also gave an activity [6] of -60.9% and an activity [7] of -64.4%.

For Cc1oc2nc3c(c(NC(=O)CN4CCCC4=O)c2c1C)CCCC3, the Potency [9] was “inactive”, the Potency [8] was “inactive” and the Potency [2] was “inactive”. For the same compound, the Potency [3] was “inactive”.

For COC(=O)C1C(O)CCC2CN3CCc4c([nH]c5ccccc45)C3CC21 (configuration not stated), the Potency [2] was “inactive” and the Potency [3] was “inactive”.

With CCOc1ccc(-c2cc(NC(=O)c3c(F)cccc3F)c(C(=O)O)s2)cc1 the Potency [9] was 7.56 µM (active), the Potency [10] was 9.53 µM (active) and the outcome [11] was “inactive”. For the same compound, the outcome [12] was “inactive”, the outcome [13] was “inactive” and the outcome [14] was “inactive”. The outcome [15] was “inactive”, the activity [4] was -2.79% and the activity change, negative = inhibition [5] was 0.993%. For the same compound, the activity [6] was -5.18% and the activity [7] was -2.03%.

With CC(=O)OC/C(=C/C(=O)O)CC[C@@H]1C(C)=CC(=O)[C@@H]2C(C)(C)CCC[C@@]12C the Potency [1] was “inactive”, the Potency [2] was “inactive” and the Potency [3] was “inactive”. For the same compound, the activity [4] was -62.3%, the activity change, negative = inhibition [5] was 0% and the activity [6] was -1.14%. The activity [7] was -1.13%.

In the case of COc1cc(Nc2ccc([N+](=O)[O-])cc2C(=O)O)cc2ccccc12, the Potency [8] was 6.74 µM (active), the Potency [2] was “inactive” and the Potency [3] was “inactive”.

For Cc1cc(=O)oc2cc(NC(=O)[C@H](CCC(=O)O)NC(=O)[C@H](CC(C)C)NC(=O)[C@H](CC(C)C)NC(=O)OCc3ccccc3)ccc12 (Cbz-Leu-Leu-Glu-{AMC}), the Potency [1] was “inactive”, the Potency [2] was “inactive” and the Potency [3] was “inactive”. It also gave an activity [4] of -1.08%, an activity change, negative = inhibition [5] of 0% and an activity [6] of -71.3%. For the same compound, the activity [7] was -1.44%.

In the case of Cc1ccc(Nc2nnc(-c3ccc([N+](=O)[O-])cc3)o2)cc1Cl, the Potency [9] was “inactive” and the Potency [3] was “inactive”.

In the case of CCC(=O)OCC(=O)[C@@]1(OC(=O)CC)[C@@H](C)C[C@H]2[C@@H]3CCC4=CC(=O)C=C[C@]4(C)[C@@]3(F)[C@@H](O)C[C@@]21C, the Potency [1] was “inactive” and the Potency [3] was 7.3 nM (active).

For O=c1[nH]ccc2nc(-c3ccc(CN4CCC(c5nc(-c6ccccn6)n[nH]5)CC4)cc3)c(-c3ccccc3)cc12, the Potency [1] was “inactive”, the Potency [2] was 32.5 nM (active) and the Potency [3] was 81.7 nM (active). For the same compound, the activity [4] was -10.1%, the activity change, negative = inhibition [5] was -7.59% and the activity [6] was -47.8%. The activity [7] was -18%.

With O=C(O)c1cccc(CN2C(=O)/C(=C(\c3ccccc3)c3ccc(Cl)cc3)c3ccccc32)c1 the Potency [8] was 15.1 µM (active), the activity [4] was -6.02% and the activity change, negative = inhibition [5] was -1.74%. For the same compound, the activity [6] was -41.9% and the activity [7] was -8.16%.

With C/C=C(\C)C(=O)OC1C2(O)CC3=C4CC(=O)OC(c5ccoc5)C4(C)CCC3C(C)(C2=O)C(C(OC(C)=O)C(=O)OC)C1(C)C (configuration not stated) the Potency [1] was “inactive” and the Potency [3] was 3830 nM (active).

In the case of COc1c2c(c(C)c3c1C(=O)OC3)OC1(C)CC(O)C34OC(OC)(CC(O)C3(C)C1C2)OC4(C)C (configuration not stated), the Potency [1] was “inactive”, the activity [4] was -15% and the activity change, negative = inhibition [5] was -2.68% [at 29.8 µM]. The activity [6] was -8.14% and the activity [7] was -5.39%.

For C=C1CC/C=C(/CO)C(=O)C[C@@H]2[C@@H]1C[C@@]2(C)COC(C)=O, the Potency [1] was “inactive”, the Potency [2] was “inactive” and the activity [4] was -65.6%. For the same compound, the activity change, negative = inhibition [5] was 0%, the activity [6] was 0.048% and the activity [7] was 1.6%.

In the case of C/C=C1/CC2C(=O)Nc3cc(O)c(OC)cc3C(=O)N2C1 (configuration not stated), the Potency [1] was “inactive” and the Potency [3] was 10100 nM (active).

With Cc1ccccc1NC(=O)Nc1ccc(CN2C(=O)N([C@@H](CC(C)C)C(=O)N[C@@H](CC(=O)O)c3ccccc3)C(=O)C2(C)C)cc1 the Potency [9] was “inactive”, the Potency [2] was “inactive” and the Potency [3] was “inactive”.
